Results: PubChem BioAssay AID1240 (Sanford-Burnham Center for Chemical Genomics, 2008)
Screen size: about 50,000 compounds; about 800 (1.6%) showed an effect of 50% or more. Shown is part of a subset that was picked to be rich in strong results.

Biological target: Bcl-2-like protein 10 (Homo sapiens) (UniProt Q9HD36)
Assay: Phenotype converters, Bcl-B/TR3 peptide binding displacement, primary biochemical FP (AID 1240);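 also: 0% = Bcl-B with tracer peptide and DMSO and 100% = tracer peptide lacking Bcl-B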
Details: GST-Bcl-B / FITC-TR3 peptide fluorescence polarization; stronger effect = higher value; compound at 3.75 mg/L

Sequence of Bcl-2-like protein 10 (Homo sapiens) (Q9HD36 whole entry, looked up): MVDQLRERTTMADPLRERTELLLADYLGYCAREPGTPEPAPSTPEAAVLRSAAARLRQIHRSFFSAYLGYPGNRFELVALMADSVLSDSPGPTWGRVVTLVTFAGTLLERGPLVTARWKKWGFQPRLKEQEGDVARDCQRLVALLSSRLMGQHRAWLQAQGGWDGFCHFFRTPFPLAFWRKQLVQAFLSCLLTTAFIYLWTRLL

SMILES	displacement
COc1ccc(/C=C/C(=O)NC(C)Cc2ccccc2)cc1OC (stereo unspecified)	-5.6%
CCOC(=O)c1ccc(-c2ccc(/C=C3/C(=O)NC(=O)N(c4ccc(OC)cc4)C3=O)o2)cc1	86.2%
CN1C(=O)C(=Cc2ccc(-c3ccc(Cl)c(Cl)c3)o2)C(=O)N(C)C1=O	-3.8%
O=C(O)CSc1nnc2c(n1)[nH]c1ccccc12	3.1%
COc1ccc(CC(=O)O/N=C(\N)Cc2ccc([N+](=O)[O-])cc2)cc1OC	14.2%
CCSc1nnc2n(-c3ccc(OC)cc3)c(=O)c3c4c(sc3n12)CCCC4	119%
C[N+]1=C(CC(=O)Nc2ccccc2Cl)c2ccccc2CC1(C)C	1.4%
S=c1n(CN2CCOCC2)nnn1-c1ccccc1	-5.3%
COC(=O)c1ccc(-n2c(C)cc(/C=C3\C(=O)NC(=O)N(c4ccc(OC)cc4)C3=O)c2C)cc1	115%
COc1ccccc1CC(=O)NCc1ccco1	10.3%
Cc1cc(/C=C2/NC(=O)NC2=O)c(C)n1-c1ccc(Cl)cc1	10.7%
COC(=O)c1ccc(-n2ncnc2-c2ccc(Br)cc2)cc1	-5.4%
O=C(CSc1nnc(-c2ccccc2)c(-c2ccccc2)n1)Nc1nccs1	4.6%
COc1ccc(N2C(=O)NC(=O)/C(=C/c3ccc(Sc4ccc(C)cc4)o3)C2=O)cc1	125%
O=C(/C=C/c1ccco1)Nc1nc2ccc(Br)cc2s1	59.2%
CC1=C(C(=O)OCC(F)(F)F)C(c2ccccc2)NC(=O)N1 (stereo unspecified)	7.2%
CC(C)(CN1CCOCC1)NS(=O)(=O)c1ccc(Cl)cc1	7.4%
Cc1ccsc1/C=C1\SC(=S)N(c2c(C)n(C)n(-c3ccccc3)c2=O)C1=O	6.6%
CCOc1ccc(N2C(=O)C3CC=CCC3C2=O)cc1 (stereo unspecified)	14.7%
C=CCOC(=O)C1=C(C)NC(C)=C(C(=O)OCC=C)C1c1ccc(C)o1	12.2%
O=c1[nH]c(=O)n(-c2cccc(C(F)(F)F)c2)c(O)c1C=C1C=CC=N1	6.3%
O=C(Cn1cc(/C=C2/C(=O)NC(=O)N(c3cccc(Cl)c3)C2=O)c2ccccc21)Nc1ccccc1	94.7%
NC(=O)COc1ccc(/C=N/NS(=O)(=O)c2ccccc2)cc1	0.2%
Cc1ccc([N+](=O)[O-])cc1-c1ccc(/C=C2/C(=O)NC(=O)N(c3ccccc3)C2=O)o1	82.8%
COc1ccc(C(=O)N2CCN(Cc3ccc4c(c3)OCO4)CC2)cc1OC	10.6%
CC1(C)NN(c2ccccc2)C(=S)N1c1ccccc1	9.6%

SMILES	displacement
CCOc1ccccc1NC(=O)/C=C/c1ccc(Cl)cc1	11.4%
COc1ccc(-c2cc(C(=O)Nc3ccccc3F)c3ccccc3n2)c(OC)c1	82.3%
COc1cc(/C=C2/SC(=S)N(C)C2=O)ccc1OCc1ccc(Br)cc1	88.9%
O=C1S/C(=C\c2ccc(-c3ccc([N+](=O)[O-])cc3)o2)C(=O)N1c1ccccc1	70.2%
O=C(c1ccc(Cl)cc1)N1CCC(Cc2ccccc2)CC1	16.4%
O=C1NC(=S)N/C1=C/c1ccc(-c2cccc(Br)c2)o1	15.5%
N#Cc1c(-c2ccc(O)cc2)c(C#N)c2nc3ccccc3n2c1N	12.5%
COc1cc2nc(-c3ccc([N+](=O)[O-])c(C)c3)oc(=O)c2cc1OC	-11.4%
Cc1c(Cl)cccc1NC(=O)C1c2ccccc2Oc2ccccc21	11.9%
O=C(N/N=C/c1cccs1)C1CC(=O)N(c2ccc(Cl)cc2)C1 (stereo unspecified)	-9.3%
FC(F)(F)c1ccccc1CN1CCN(Cc2c[nH]c3ccccc23)CC1	-5.2%
O=C1C=CC(=O)N1c1ccc(Cl)cc1[N+](=O)[O-]	-9%
O=c1[nH]cc(N=Cc2ccccc2)c(=O)[nH]1	-2.8%
O=C1OC(c2ccccc2F)=N/C1=C\c1ccc(Br)cc1	9%
O=C(/C=C/c1cccc([N+](=O)[O-])c1)Nc1ccc(-c2nc3ccccc3o2)cc1	-5.2%
O=C1c2cccc([N+](=O)[O-])c2C(=O)N1c1ccncc1	-2.3%
O=C(O)/C=C\C(=O)Nc1ccccc1SC(F)(F)F	9.3%
CC(=O)c1cccc(N2C(=O)C3CCCCC3C2=O)c1 (stereo unspecified)	-12.9%
CC(NC(=O)c1cc2cc([N+](=O)[O-])ccc2oc1=O)c1ccccc1 (stereo unspecified)	12.2%
Cc1ccc(-n2cc(C=C3C(=O)NC(=O)NC3=O)cn2)cc1C	110%
Cc1ccc(-c2nc3cc(Cl)ccc3o2)cc1NC(=O)/C=C/c1cccc([N+](=O)[O-])c1	-18.8%
O=C(CSc1nc2sc3c(c2c(=O)[nH]1)CCCC3)NCc1ccccc1	-18.5%
C=C(NC(C)=O)C(=O)c1ccc([N+](=O)[O-])cc1	18.9%
Cc1cc(/C=C2/SC(=O)NC2=O)c(-c2ccccc2)n1-c1ccccc1	-9.6%
O=C1NC(=S)N(c2ccccc2)C(=O)/C1=C/c1ccc(-c2ccc([N+](=O)[O-])cc2)o1	-1.5%
CCOC(=O)c1ccc(NC(=O)c2cc(-c3cccs3)nc3ccccc23)cc1	4.7%

SMILES	displacement
Cc1cc(N2C(=O)NC(=O)/C(=C\c3ccc(N(C)C)o3)C2=O)ccc1Br	153%
COc1ccc(-n2nc3cc(C)c(NC(=O)c4cccnc4)cc3n2)cc1	5.1%
O=C1/C(=C/c2ccccc2)SC(=S)N1c1ccccc1Cl	-7.4%
O=c1nc(/C=C/c2cccc3ccccc23)cc(C(F)(F)F)[nH]1	49.7%
Cc1n[nH]c(C)c1Sc1ccccc1N=Cc1cc(Cl)ccc1O	0%
COc1ccc(OCC(=O)Nc2ccc(OC)c(OC)c2)cc1	-4.2%
COc1ccc(/C=C2/SC(=Nc3ccc(F)cc3)NC2=O)c(OC)c1	11.6%
O=c1oc(-c2ccco2)nc2cc(Cl)ccc12	56%
Cc1ccc(N2C(=O)NC(=O)/C(=C\c3ccc(N(C)C)o3)C2=O)cc1	-134%
O=C(CCCN1C(=O)/C(=C\c2cccs2)SC1=S)Nc1ccccc1O	10.6%
CCOC(=O)C1=C(C)N=c2s/c(=C/c3cccc([N+](=O)[O-])c3)c(=O)n2C1c1ccccc1Cl (stereo unspecified)	10.2%
Cc1ccc(C=Nc2ccc(F)cc2)o1	4.1%
Cc1ccc(-n2cnc3sc(C)c(C)c3c2=O)cc1	-0.9%
CC(C)CN1C(=O)/C(=C/c2cccc3ccccc23)SC1=S	8.3%
O=c1oc2cc([N+](=O)[O-])ccc2nc1/C=C(\O)c1ccc(Br)cc1	18.6%
COc1ccc(N(CC(=O)Nc2cccc(C)c2)S(=O)(=O)c2ccc(C)cc2)c(OC)c1	3.6%
CCOC(=O)C1=C(c2ccccc2)N=c2s/c(=C\c3cccnc3)c(=O)n2C1c1cc(OC)ccc1OC (stereo unspecified)	-3%
Cc1ccc(-c2cc3nc4c(c(=O)n3[nH]2)SCC4)cc1	-4.6%
O=C(c1ccco1)N(C(=O)c1ccco1)c1cc(C(F)(F)F)ccc1Cl	-3.3%
CC(=O)/C=C/c1oc2ccc([N+](=O)[O-])cc2c1-c1ccc(C)o1	80.9%
CCc1ccccc1NC(=O)C(F)(Cl)C(F)(F)F (stereo unspecified)	-3.1%
COc1ccccc1N1C(=O)C2C(C1=O)C1C=CC2C12CC2 (stereo unspecified)	15.1%
CCN(CC)c1ccc(/C=C2/SC(NC(C)=O)=NC2=O)cc1	61.1%
N#C/C(=C/C=C/c1ccco1)C(=O)Nc1cccc(Br)c1	59.3%
